From PubChem BioAssay
In the library only some 0.49% were active in any assay of this set; here they are far more common.
BCR signal inh = qHTS Assay to Find Inhibitors of Chronic Active B-Cell Receptor Signaling | ABC-DLBCL IkBa-CBG/CBR reporter, luminescence ratio, 4 h | hit rate 0.05% among 340,000 | Potency, µM (top dose mostly 46.1 µM), for the others: at the highest dose activity change, negative = inhibition, hits mostly inhibitors; active means well fitted inhibition curve with a large enough effect in the signal ratio, with a control signal flat, not every such curve was filed as active; inconclusive means small, poorly fitted or top-dose-only effect, or effect the other way, or a change in a side signal; the % refers to the signal ratio;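 further: potency means the concentration at half of the fitted maximal effect; plate controls were basal doxycycline-induced cells for no effect and cells given 10 µM MG132 for full effect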
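Compounds up to 46 uM were incubated four hours with TMD8 cells whose green CBG68 luciferase is fused to IkappaBalpha; red CBR luminescence normalised the signal, and concentration-effect curves were fitted to fusion, red and ratio data.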
CCT chaperon mod = High-Throughput Screening for Modulators of Cytosolic Chaperonin Activity | purified chaperonin ATPase assay, HTRF ADP detection, 30 min | hit rate 0.3% among 360,000 | activity change, % (no concentration beside the values), hits read low; in the data active means activity change below about -30%; further: on the % scale 0 is the no-effect control and ±100 the full control effect
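TRiC (40 or 20 nM final, by batch activity) in 30 mM Tris pH 7.4, 100 mM KCl, 5 mM MgCl2, 1 mM DTT was treated with compound at 76 uM single dose, then 10 uM ATP, 30 min at 37 °C. ADP was read by HTRF Transcreener.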
ASM inhibitor = Inhibitors of Secretory Acid Sphingomyelinase (S-ASM): qHTS; AID 504937, 2011; hit rate 0.006% among 340,000; Potency, µM (titrated, usually from 57.5 µM), for the others: at the highest dose activity change, negative = inhibition, most hits filed as inhibitors; Sphingomyelin phosphodiesterase (Homo sapiens), P17405; placental ASM, HMU-PC fluorogenic substrate, 60 min; further: potency means the concentration at half of the fitted maximal effect
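Fluorogenic HMU-PC substrate (9 uM final) is turned over by placental ASM in 60 min at 37 C after a 10 min compound preincubation. Reaction ended by alkaline stop (pH 10), with fluorescence read at 386/447 nm.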
TCR act = Activators of T cell receptors: qHTS campaign; primary human leukocytes, anti-CD3, IL-2 HTRF, 48 h; Potency, µM (series often up to 9.22 µM), for the others: top-dose activation of IL-2 secretion, actives largely listed as activators; 330,000 tested, under 10 active; AID 504894, 2011; further: % of control where 0% means no effect
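IL-2 release read by HTRF sandwich (Eu cryptate donor, d2 acceptor, 665 nm emission) after 48 hr exposure of primary human leukocytes to compound together with anti-CD3 beads in the absence of co-stimulatory signals.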
Tb PFK block = qHTS Assay to Find Inhibitors of T. brucei phosphofructokinase; T. brucei PFK, ADP-Glo luminescence; Potency, µM (titrated, usually from 57.5 µM), inactives show at the top dose activity, negative = inhibition, most hits filed as inhibitors; hit rate 0.17% among 330,000;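 further: potency means the concentration at half of the fitted maximal effect; 0% = uninhibited 1x PFK enzyme wells and -100% = no-enzyme wells; nearly all actives have a fitted effect of over 60% in size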
Target sequence (O15648 whole entry, looked up): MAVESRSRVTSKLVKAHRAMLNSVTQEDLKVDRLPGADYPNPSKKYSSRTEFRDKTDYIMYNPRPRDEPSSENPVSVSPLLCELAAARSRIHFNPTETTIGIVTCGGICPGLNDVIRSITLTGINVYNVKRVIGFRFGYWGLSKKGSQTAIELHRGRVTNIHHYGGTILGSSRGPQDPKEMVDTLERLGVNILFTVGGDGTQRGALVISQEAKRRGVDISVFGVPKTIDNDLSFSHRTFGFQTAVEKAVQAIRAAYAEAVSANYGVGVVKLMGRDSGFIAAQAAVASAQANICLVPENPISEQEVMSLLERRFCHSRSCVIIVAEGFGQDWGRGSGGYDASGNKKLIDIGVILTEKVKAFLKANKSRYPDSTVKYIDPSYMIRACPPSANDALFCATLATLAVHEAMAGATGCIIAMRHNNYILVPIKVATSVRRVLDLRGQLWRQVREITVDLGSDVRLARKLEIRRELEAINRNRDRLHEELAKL
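PFK 1.25 nM, F6P 0.5 mM, ATP 0.1 mM, 0.1 M TEA pH 8.0, 5 mM MgCl2, 0.01% Tween20, 0.1% BSA; 45 min RT. ADP-Glo readout. qHTS titration up to 57 uM; curves fitted, compounds curve-classed.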
An asterisk follows results filed as active; ! = repeats disagree; [ ] = remark or other dose. Unless noted, the call rests on the fitted dose curve; in most records, active means well fitted curve in the direction sought with a large enough effect; inconclusive means small, poorly fitted or top-dose-only effect, or another doubt; inactive means no such curve, though single readings can be large; an effect the other way counts as inactive or inconclusive.

`CCCCCC(=O)Nc1cccc2ccccc12` gave BCR signal inh inconclusive, CCT chaperon mod -1.3, ASM inhibitor 5.7%, TCR act -4.9% and Tb PFK block -0.3%.
For O=C(COC(=O)c1cc(=O)[nH]c2ccc(Br)cc12)c1ccccc1 the results were BCR signal inh inconclusive, CCT chaperon mod -33.2*, ASM inhibitor -0.2%, TCR act -1.2% and Tb PFK block -2.9%.
`O=C(COC(=O)/C=C/c1ccccc1)NCc1ccco1` gave CCT chaperon mod -55.6*.
COc1ccc(CNC(=O)Cc2ccc(NC(=O)C3=C(C)OCCS3)cc2)cc1 was read as BCR signal inh 20µM*, CCT chaperon mod 1.4, ASM inhibitor -5.2%, TCR act -0.3% and Tb PFK block -26.4%.
Screening COc1cc(/C=C2\SC(c3ccc(C)cc3)=NC2=O)cc(OC)c1OC returned BCR signal inh inconclusive, CCT chaperon mod -64.0*, ASM inhibitor -5.1%, TCR act -0.2% and Tb PFK block -13.1%.
`c1ccc(C2=Nn3c(nnc3-c3cc(-c4ccccc4)n[nH]3)SC2)cc1` gave BCR signal inh 11.6µM*, CCT chaperon mod 0.8, ASM inhibitor inconclusive, TCR act 0.6% and Tb PFK block 17.3%.
For COc1ccc(CCc2nc(C)ccc2O)cc1 the results were BCR signal inh 6.0%, CCT chaperon mod -66.9*!, ASM inhibitor 5.0%, TCR act 2.2%[46.1 µM] and Tb PFK block 2.9%.
For Nc1nnc(SC2CC(=O)N(c3ccccc3)C2=O)s1 (stereo unspecified) the results were BCR signal inh inconclusive, CCT chaperon mod -97.1*, ASM inhibitor 4.6%, TCR act -5.1% and Tb PFK block 1.3%.
Cc1ccc2oc(C(Cl)(Cl)Cl)cc(=O)c2c1 was read as BCR signal inh 22.4µM*, CCT chaperon mod 0.7, ASM inhibitor -0.8%, TCR act -4.3% and Tb PFK block -0.7%.
Screening COc1cc(C(=O)NNC(=O)CNC(=O)c2ccc(Br)o2)cc(OC)c1OC returned BCR signal inh 1.2%, CCT chaperon mod -3.2, ASM inhibitor 4.6%, TCR act -0.7% and Tb PFK block 0.7%.
C[C@@H]1CN([C@@H](C)CO)C(=O)c2cc(NC(=O)C3CC3)ccc2O[C@@H]1CN(C)Cc1ccc(Cl)c(Cl)c1 was read as BCR signal inh -1.4%, CCT chaperon mod -41.2*, ASM inhibitor -0.6%, TCR act -2.5% and Tb PFK block inconclusive.
For COc1ccc(CCNc2nc(SCc3cccc(Cl)c3)nc3ccccc23)cc1OC the results were BCR signal inh -25.0%.
Screening COc1cccc(C(c2sc3nc(-c4ccco4)nn3c2O)N2CCN(c3ccccc3F)CC2)c1 (stereo unspecified) returned BCR signal inh 7.9%.
For Cc1c(C(=O)c2ccccc2)c2ccccn2c1CCc1ccccn1 the results were BCR signal inh inconclusive, CCT chaperon mod -69.9*, ASM inhibitor -2.1%, TCR act 0.2% and Tb PFK block -4.1%.
`CCC(C)NC(=O)c1ccc2nc(Cc3ccc(OC)cc3)oc2c1` (stereo unspecified) gave BCR signal inh -2.8%, CCT chaperon mod -1.1, ASM inhibitor -3.0%, TCR act 9.3% and Tb PFK block -2.0%.
`O=C(Nc1ccccc1C(=O)O)c1cc(S(=O)(=O)NCc2ccccc2)ccc1Cl` gave BCR signal inh inconclusive, CCT chaperon mod -60.1*, ASM inhibitor 7.1%, TCR act 11.0% and Tb PFK block -2.9%.
For NC(=O)C1CCN(c2ncnc3c2cnn3-c2cccc(Cl)c2)CC1 the results were BCR signal inh 1.6%.
CCOc1ccc(N2CC(NC(=O)Cc3ccccc3)CC2=O)cc1 (stereo unspecified) was read as BCR signal inh -4.9%.
`CCn1c(-c2cc(-c3cc(C)ccc3C)nc3ccccc23)n[nH]c1=S` gave BCR signal inh 3.8%, CCT chaperon mod -72.2*, ASM inhibitor 0.3%, TCR act -1.4%[46.1 µM] and Tb PFK block 0.9%.
Screening O=C(Nc1ccc(Cl)cc1C(F)(F)F)c1cc(S(=O)(=O)NCc2ccccc2)ccc1F returned BCR signal inh 1.9%.
COc1ccc(C2C(=O)N(C3CCC(C)CC3)CC(=O)N2Cc2ccc(C)cc2)cc1OC (stereo unspecified) was read as BCR signal inh -0.4%.
`O=C(NCCc1ccncc1)c1ccc2nc(Cc3cccc(Cl)c3)oc2c1` gave BCR signal inh -0.5%, CCT chaperon mod -0.5, ASM inhibitor -1.1%, TCR act 10.0% and Tb PFK block -0.9%.
`Cc1cccc(NC(=O)CCSc2ccccc2)c1C` gave BCR signal inh inconclusive, CCT chaperon mod 0.2, ASM inhibitor -2.9%, TCR act -49.2% and Tb PFK block -2.2%.
For Cn1c(N=Nc2ccccc2)nc2ccccc21 the results were BCR signal inh inconclusive, CCT chaperon mod 0.7, ASM inhibitor -6.5%, TCR act -13.0%[46.1 µM] and Tb PFK block 12µM*.
For COc1ccc(N(CC(=O)Nc2cc(Cl)ccc2C)S(=O)(=O)c2c(C)n[nH]c2C)cc1 the results were BCR signal inh -0.4%, CCT chaperon mod -58.7*, ASM inhibitor 0.3%, TCR act 3.7% and Tb PFK block -0.5%.
`O=C(COc1ccccc1)Nc1nnc(S(=O)(=O)N2CCCC2)s1` gave BCR signal inh 3.7%, CCT chaperon mod -47.4*, ASM inhibitor 2.1%, TCR act -1.5% and Tb PFK block -13.9%.
For Cc1c(C(=O)N(C)C)sc2c1c(=O)n(-c1ccc(Cl)c(Cl)c1)c(=O)n2CC(=O)N1CCCCC1C (stereo unspecified) the results were BCR signal inh -5.0%.
For CN(C)c1ccc(N=Nc2nc3ccccc3n2C)cc1 the results were BCR signal inh inconclusive, CCT chaperon mod -0.6, ASM inhibitor -11.0%, TCR act 4.5% and Tb PFK block -28.2%.
Screening Cc1n[nH]c(C)c1CCCCOc1ccccc1 returned BCR signal inh -1.7%, CCT chaperon mod -3.2, ASM inhibitor 1.2%, TCR act 2.3% and Tb PFK block 0.5%.
O=C(N/N=C/c1c[nH]c2ccccc12)c1cccs1 was read as BCR signal inh inconclusive, CCT chaperon mod -39.6*, ASM inhibitor -2.8%, TCR act 7.3% and Tb PFK block -4.7%.
COc1ccc2ccccc2c1/C=N/NC(=S)NCCN1CCOCC1 was read as BCR signal inh 20µM*, CCT chaperon mod -0.8, ASM inhibitor 51.9%, TCR act 3.5% and Tb PFK block -1.8%.
Screening O=C(Cc1ccccc1)Nc1nccs1 returned BCR signal inh 0.7%, CCT chaperon mod -2.3, ASM inhibitor 2.9%, TCR act 8.4% and Tb PFK block 4.2%.
COc1ccc(C(=O)CN2C(=O)N(c3cc(C)cc(C)c3)S(=O)(=O)c3ccccc32)cc1 was read as BCR signal inh 4.7%.
